The list is not random: actives were taken first. Their share in the collection is about 2.9%.
pPAFAH FP inh: pPAFAH enzyme inhibitors, primary screen, biochemical, fluorescence polarization, human; Platelet-activating factor acetylhydrolase (Homo sapiens), Q13093; recombinant pPAFAH, FP-rhodamine probe fluorescence polarization; inhibition, % at 3.39 µM; 1.5% of 330,000 active; AID 463082, 2010;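 active means inhibition above the mean inhibition across the screen plus 3 SD, cut at about 25% in these data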;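 further: inhibitors block binding of the rhodamine activity-based probe so polarization drops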
PAFAH1B3 FP inh: PAFAH1B3 enzyme inhibitors, primary screen, biochemical, fluorescence polarization, human | Platelet-activating factor acetylhydrolase IB subunit alpha1 (Homo sapiens), Q15102 | recombinant PAFAH1B3, FP-rhodamine probe | inhibition, % at 3.39 µM | 0.28% of 340,000 active | AID 492972, 2010;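 active means inhibition above the screen-wide average of all tested compounds plus 3 SD, cut at about 25% in these data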
Target sequence (Q15102 whole entry, looked up): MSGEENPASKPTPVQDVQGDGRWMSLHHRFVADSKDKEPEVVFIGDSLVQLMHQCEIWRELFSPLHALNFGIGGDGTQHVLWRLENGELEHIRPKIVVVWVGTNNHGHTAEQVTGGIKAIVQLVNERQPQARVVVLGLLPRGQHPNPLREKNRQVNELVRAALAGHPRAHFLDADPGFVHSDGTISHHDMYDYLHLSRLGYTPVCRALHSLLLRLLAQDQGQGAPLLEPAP
Fam108B counter: mouse Fam108B serine hydrolase inhibitors, primary screen, counter-screen for RBBP9 inhibitor project, biochemical, fluorescence polarization; recombinant Fam108B, FP-Rh probe fluorescence polarization; inhibition, % at 9.51 µM; 0.33% of 300,000 active; AID 1947, 2009;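 active means inhibition above the screen mean inhibition plus 3 SD, computed separately per campaign, cut at about 18% in these data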;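 further: inhibitors lower polarization as less probe binds the enzyme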
PAFAH1B2 FP inh: PAFAH1B2 enzyme inhibitors, primary screen, biochemical, fluorescence polarization, human | recombinant PAFAH1B2, FP-rhodamine activity probe | 1.2% of 340,000 active | inhibition, % at 3.39 µM | AID 492953, 2010 | Platelet-activating factor acetylhydrolase IB subunit alpha2 (Homo sapiens), P68402;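 active means inhibition above the mean of all tested compounds plus 3 SD, cut at about 24% in these data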
Target sequence (P68402 whole entry, looked up): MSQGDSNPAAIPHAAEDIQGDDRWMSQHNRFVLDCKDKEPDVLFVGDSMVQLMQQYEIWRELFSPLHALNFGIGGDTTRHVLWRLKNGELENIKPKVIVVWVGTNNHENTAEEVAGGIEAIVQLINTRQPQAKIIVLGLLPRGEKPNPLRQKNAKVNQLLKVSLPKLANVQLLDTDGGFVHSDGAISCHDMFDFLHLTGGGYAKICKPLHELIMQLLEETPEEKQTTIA
PME-1 inh: PME-1 inhibitors via competitive probe labeling, primary screen, biochemical, fluorescence polarization, FP-Rh probe, HTS. recombinant PME-1. inhibition, % at 5.9 µM. 0.53% of 320,000 active. AID 2130, 2009;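 active means inhibition above the campaign mean of all compounds plus 3 SD, cut at about 26% in these data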;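 further: competitive labeling of PME-1 active site by serine hydrolase directed probe; inhibitors block probe labeling so polarization falls and inhibition rises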
PAFAH2 inh: PAFAH2 enzyme inhibitors, primary screen, biochemical, fluorescence polarization, human | Platelet-activating factor acetylhydrolase 2, cytoplasmic (Homo sapiens), Q99487 | recombinant PAFAH2, FP-rhodamine activity probe | inhibition, % at 3.39 µM | 0.99% of 340,000 active;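 active means inhibition above the mean over all tested compounds plus 3 SD, cut at about 30% in these data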;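 further: inhibitors block probe labeling of enzyme so polarization drops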
PAFAH1B3 conf FP: PAFAH1B3 enzyme inhibitors, confirmation, biochemical, fluorescence polarization, human; shares compounds with PAFAH1B3 FP inh; recombinant PAFAH1B3, FP-Rh activity-based probe; inhibition, % at 3.39 µM; 30% of 390 active;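 active means average inhibition over triplicate runs above the hit cutoff set in the earlier primary screen, cut at about 25% in these data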
Each line names hits and unclear results; the compound was inactive in the other large screens (follow-up assays come after a bar, where shown).

CCOC(=O)c1cccc(S(=O)(=O)N2CCOCC2)c1	none
CC1(C)C(=O)OC(c2cccn2-c2ccc([N+](=O)[O-])cc2)C2(CCCCC2)C1=O (stereo unspecified)	PAFAH1B3 FP inh 48 | PAFAH1B3 conf FP inactive
O=S(=O)(Nc1ccc(N=Nc2ccc(O)c3ccccc23)cc1)c1ccccc1	PAFAH1B3 FP inh 36, PME-1 inh 39 | PAFAH1B3 conf FP inactive
CC(C)CCNC(=O)c1cc(-c2ccco2)nc2ccccc12	none
Oc1ccccc1/C=N/n1c(COc2ccccc2)n[nH]c1=S	PAFAH1B3 FP inh 43 | PAFAH1B3 conf FP inactive
COc1ccc(C(=O)Nc2cccc(C(=O)NCc3ccco3)c2)cc1	none
O=C(NNc1nc2c(F)cccc2s1)c1ccc(F)cc1	none
CC(=O)N(C1=C(N2CCOCC2)C(=O)c2ccccc2C1=O)c1ccc(C(=O)O)cc1	PAFAH1B3 FP inh 26 | PAFAH1B3 conf FP inactive
CC(NC(=O)COC(=O)CNC(=O)C1CCCCC1)c1ccccc1 (stereo unspecified)	none (no result: Fam108B counter)
Cc1ccnc(N2C(=O)c3cccc4c([N+](=O)[O-])ccc(c34)C2=O)c1	PAFAH1B3 FP inh 31 | PAFAH1B3 conf FP 41
C=CC(=O)Nc1sc2c(c1C(N)=O)CCCC2	PAFAH1B3 FP inh 32 | PAFAH1B3 conf FP 30
COc1ccc(CC(=O)NNc2ncnc3c2cnn3Cc2ccccc2)cc1OC	none
NC1=C(Br)C(=O)c2ncccc2C1=O	PAFAH1B3 FP inh 58 (no result: pPAFAH FP inh, Fam108B counter, PME-1 inh) | PAFAH1B3 conf FP 41
S=C(Nc1ccc2nsnc2c1)NC1CCCCC1	PAFAH1B3 FP inh 56 | PAFAH1B3 conf FP inactive
S=C(Nc1ccc2nsnc2c1)N1CCCCCC1	PAFAH1B3 FP inh 32 | PAFAH1B3 conf FP inactive
O=C(c1ccco1)N1CCN(S(=O)(=O)c2ccc3[nH]c(=O)oc3c2)CC1	none
CCOC(=O)c1cc(-c2cccnc2)nn1-c1ccccc1	none
Cc1noc(C)c1NC(=O)Nc1cccc2c1O[C@@H](CN(C)C(=O)Nc1ccc3c(c1)OCO3)[C@@H](C)CN([C@H](C)CO)C2=O	none (no result: Fam108B counter, PME-1 inh)
Cc1ccsc1C(=O)OCC(=O)Nc1nnc(-c2ccccc2)o1	none
O=C(NCc1ccc2c(c1)OCO2)C(=O)Nc1cc2c3c(c1)CC(=O)N3CCC2	none
O=c1[nH]c(Nc2ccccc2)cc2cc(Br)ccc12	PAFAH1B3 FP inh 61 | PAFAH1B3 conf FP inactive
Oc1ccc(C=NNc2nc3ccccc3s2)c(O)c1	none (no result: pPAFAH FP inh, Fam108B counter, PME-1 inh)
CC(=O)N(/N=C1\Sc2ccccc2C1=O)c1ccccc1	PAFAH1B3 FP inh 44 (no result: pPAFAH FP inh, Fam108B counter, PME-1 inh) | PAFAH1B3 conf FP 62
CC(=O)N(/N=C1\Sc2ccccc2C1=O)c1ccccc1C	PAFAH1B3 FP inh 41 | PAFAH1B3 conf FP 54
O=C(NC1(O)C(=O)c2ccccc2C1=O)c1ccccc1	PAFAH1B3 FP inh 36 | PAFAH1B3 conf FP 37
COc1ccc2nc(NNC(=O)c3cc(=O)c4ccccc4o3)sc2c1	PAFAH1B3 FP inh 29 | PAFAH1B3 conf FP inactive
CCNCC(=O)N1c2ccccc2CCc2ccc(NC(=O)OC(C)C)cc21	PAFAH1B3 FP inh 31 | PAFAH1B3 conf FP inactive
COc1ccc(NC(=O)COC(=O)Cn2cnc3ccccc3c2=O)c(OC)c1	none (no result: Fam108B counter)
Cc1nn(C)cc1CN1CCCC(C(=O)c2ccc(-c3ccccc3)c(F)c2)C1 (stereo unspecified)	none
Cc1ccc(S(=O)(=O)N(C)C)cc1NC(=O)COC(=O)CCC(=O)c1ccc(F)cc1	none
Cc1ccc(C(=O)OCC(=O)c2c[nH]c3ccccc23)cc1S(=O)(=O)N1CCCCC1	none
CCOC(=O)c1c(C)oc2c1C(=O)c1ccccc1C2=O	PAFAH1B3 FP inh 30 | PAFAH1B3 conf FP inactive
CC(C)(C)c1ccc(C2/C(=C(\O)c3ccc4c(c3)OCCO4)C(=O)C(=O)N2CCCN2CCOCC2)cc1 (stereo unspecified)	none
CCOC(=O)C1=C(C)N=c2s/c(=C\c3cccc(OCC(=O)O)c3)c(=O)n2C1c1ccccc1OC (stereo unspecified)	none
O=C(Nc1ccccc1)c1cccc(C(=O)Nc2ccccc2)n1	none
Cc1cc(C(=O)OC(C)C(=O)N2CCc3ccccc32)ccc1[N+](=O)[O-] (stereo unspecified)	none
Cc1ccc(C)c(N2CCN(S(=O)(=O)c3ccc(-c4cc(C)no4)s3)CC2)c1	none
Cc1nnc(N2C(=O)c3cccc4c([N+](=O)[O-])ccc(c34)C2=O)s1	PAFAH1B3 FP inh 29 | PAFAH1B3 conf FP inactive
COc1cc(/C=C2\N=C(c3ccccc3)OC2=O)ccc1OCc1c(C)no[n+]1[O-]	none
CCOC(=O)C1CCCN(C(=O)c2ccccc2NC(=O)C2=C(C)OCCS2)C1 (stereo unspecified)	none
CC(=O)N(C)C1=C(N2CCOCC2)C(=O)c2ccccc2C1=O	PAFAH1B3 FP inh 31 | PAFAH1B3 conf FP inactive
CC1CCCCC1NC(=O)COC(=O)c1ccccn1 (stereo unspecified)	none
Nc1c(O)cccc1C(=O)O	PAFAH1B3 FP inh 30 | PAFAH1B3 conf FP inactive
C/C(=N\NC(=S)Nc1ccc(F)cc1)C1CC1	PAFAH1B3 FP inh 26 | PAFAH1B3 conf FP inactive
CCCCOC(=O)c1ccc(N)cc1	none
CCc1ccc(NC(=O)NNC(=O)c2ccc3ccccc3c2O)cc1	PAFAH1B3 FP inh 36 (no result: pPAFAH FP inh, Fam108B counter, PME-1 inh) | PAFAH1B3 conf FP 74
O=C(O)CCCCCCCCCCCNC(=O)NC12CC3CC(CC(C3)C1)C2	PAFAH1B3 FP inh 26 (no result: Fam108B counter) | PAFAH1B3 conf FP inactive
COc1ccc(OC)c(Nc2cc3ccccc3c(=O)[nH]2)c1	PAFAH1B3 FP inh 38 | PAFAH1B3 conf FP inactive
C=CCN(CC=C)C(=S)Nc1ccc2nsnc2c1	PAFAH1B3 FP inh 59 | PAFAH1B3 conf FP inactive
COC(=O)CCCn1nc(NC(=O)c2ccco2)cc1C	none
Nc1ccc2nc(-c3ccccc3)[nH]c2c1	none
CC1(NC(=O)c2cc(Cl)nc3ccccc23)CCS(=O)(=O)C1 (stereo unspecified)	PAFAH1B3 FP inh 35 (no result: Fam108B counter) | PAFAH1B3 conf FP inactive
COc1ccc(C(=O)c2nccc3cc(OC)c(OC)cc23)cc1OC	PAFAH1B3 FP inh 57 (no result: Fam108B counter) | PAFAH1B3 conf FP inactive
CCc1nc(NCCO)c(C#N)c2c1CSC(C)(C)C2	none
CCc1c(C)nc2ncnn2c1N1CCCC(C(=O)NCc2cccs2)C1 (stereo unspecified)	none
COc1cc(/C=C/C(=O)CC(=O)/C=C/c2ccc(O)c(OC)c2)ccc1O	PAFAH1B3 FP inh 26 | PAFAH1B3 conf FP inactive
C(=N\N(c1ccccc1)c1ccccc1)/c1ccccn1	none
O=S(=O)(Nc1nc2ccccc2nc1NCCO)c1cccc(Cl)c1	PAFAH1B3 FP inh 26 | PAFAH1B3 conf FP inactive
O=C1c2cccc3c([N+](=O)[O-])ccc(c23)C(=O)N1Cc1cccnc1	PAFAH1B3 FP inh 47 (no result: pPAFAH FP inh, Fam108B counter, PME-1 inh) | PAFAH1B3 conf FP 48

Source: PubChem
